# Test results published in PubChem BioAssay (NCATS).
# Records with an inconclusive call do not appear. Unmarked numbers belong to inactive results. The source made the active and inactive calls. Calls come from the whole dose curve; as a rule, active = well fitted curve in the direction sought with a large enough effect; inconclusive = small, poorly fitted or top-dose-only effect, or another doubt; inactive = no such curve, though single readings can be large; an effect the other way counts as inactive or inconclusive.
# Target: DNA repair nuclease/redox regulator APEX1 (Homo sapiens) (UniProt P27695)
# Sequence (P27695 whole entry, looked up): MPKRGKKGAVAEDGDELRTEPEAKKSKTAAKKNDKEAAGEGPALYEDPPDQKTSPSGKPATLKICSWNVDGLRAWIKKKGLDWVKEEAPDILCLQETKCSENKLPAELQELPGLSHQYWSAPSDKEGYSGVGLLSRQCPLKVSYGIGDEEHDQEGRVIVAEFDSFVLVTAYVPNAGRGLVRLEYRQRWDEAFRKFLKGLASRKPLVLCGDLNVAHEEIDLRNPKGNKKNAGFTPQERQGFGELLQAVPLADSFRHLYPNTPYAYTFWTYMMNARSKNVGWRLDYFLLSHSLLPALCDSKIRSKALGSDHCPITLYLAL
# Assay: qHTS Validation Assay for Inhibitors of the Human Apurinic/apyrimidinic Endonuclease 1 (APE1) (AID 1705;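 note: TAMRA fluorescence gain over two minutes as APE1 cuts a quenched THF abasic duplex; % is set by controls: 0 for no effect and ±100 for the full control effect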)
# Conditions: purified APE1 endonuclease activity, fluorescence, titration; series mostly up to 57.1 µM; activity change, negative = inhibition: at the top concentration
# Summary of the method: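 Human APE1 was preincubated with compound for 15 min at room temperature, then 50 nM (final) THF-abasic double-stranded DNA substrate bearing 5'-TAMRA and 3'-BHQ-2 was added. Incision-driven fluorescence rise (ex 525/em 598 nm) was read kinetically.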
row,Compound,"activity change, negative = inhibition"
1,CC(C)C(=O)Nc1ccc([N+](=O)[O-])c(C(F)(F)F)c1,-3.6%
2,Cc1cc(C(C)(C)C)cc(C)c1CC1=NCCN1,-5.16%
3,CC(C)Cc1ccc(C(C)C(=O)O)cc1 (stereo not given),-3.44%
4,COc1cc2c(c(OC)c1OC)-c1ccc(OC)c(=O)cc1[C@@H](NC(C)=O)CC2,-5.7%
5,CC[N+](CC)(CC)CCOc1cccc(OCC[N+](CC)(CC)CC)c1OCC[N+](CC)(CC)CC,4.57%
6,COc1ccc2[nH]cc(CCNC(C)=O)c2c1,6.14%
7,Cn1ccc2cc3c(cc21)CCN3C(=O)Nc1cccnc1,-1.56%

# Tested on: not listed separately
# Assay: Counterscreen for APE1 Inhibitors: Fluorescent Dye Displacement Validation Assay (AID 1707); note: potency is the fitted concentration of half-maximal effect;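 for activity change, negative = inhibition: plate controls were ThO with dsDNA and no compound for no effect and ThO without dsDNA for full effect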
# Conditions: fluorescent dye displacement from DNA; series mostly up to 57.1 µM; activity change, negative = inhibition: at the top concentration
# Summary of the method: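 Loss of Thiazole Orange fluorescence marks promiscuous DNA binders. The dye (250 nM) is mixed with 50 nM abasic-site dsDNA in pH7.5 Tris buffer containing MgCl2, then compounds are added and emission is read once.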
Compound,"activity change, negative = inhibition",Potency
O=C(C1CCCCC1)N1CC(=O)N2CCc3ccccc3C2C1 (stereo not given),1.5%,–
CCC1(C)CC(=O)NC1=O (stereo not given),1.49%,–
CC(C)(Oc1ccc(C2CC2(Cl)Cl)cc1)C(=O)O (stereo not given),-0.289%,–
CN(C)C(=O)C(CCN1CCC(O)(c2ccc(Cl)cc2)CC1)(c1ccccc1)c1ccccc1,2.25%,–
CN1C(C(=O)Nc2ccccn2)=C(O)c2ccccc2S1(=O)=O,1.88%,–
COc1cc2nc(N3CCN(C(=O)C4COc5ccccc5O4)CC3)nc(N)c2cc1OC (stereo not given),-6.05%,–
Cc1ccc(C(=O)Nc2ccc(S(=O)(=O)O)c3cc(S(=O)(=O)O)cc(S(=O)(=O)O)c23)cc1NC(=O)c1cccc(NC(=O)Nc2cccc(C(=O)Nc3cc(C(=O)Nc4ccc(S(=O)(=O)O)c5cc(S(=O)(=O)O)cc(S(=O)(=O)O)c45)ccc3C)c2)c1,–,4.47 µM (active)
Clc1ccc(C(c2ccccc2Cl)C(Cl)Cl)cc1 (stereo not given),-2.38%,–
O=C(Nc1ccc([N+](=O)[O-])cc1Cl)c1cc(Cl)ccc1O,–,3.98 µM (active)
CC(COc1ccccc1)N(CCCl)Cc1ccccc1 (stereo not given),-0.732%,–
Cn1ccc2cc3c(cc21)CCN3C(=O)Nc1cccnc1,8.96%,–
Cn1c(=O)c2c(ncn2C)n(C)c1=O,0.154%,–

# Target: Endonuclease 4 (Escherichia coli (strain K12)) (UniProt P0A6C1)
# Assay: Counterscreen for APE1 Inhibitors: qHTS Validation Assay for Inhibitors of Endonuclease IV (AID 1708); note: potency is the fitted concentration of half-maximal effect; for activity change, negative = inhibition: % is set by controls: 0 for no effect and ±100 for the full control effect
# Conditions: E. coli endonuclease IV, DNA cleavage fluorescence; series mostly up to 57.1 µM; activity change, negative = inhibition: at the top concentration
# Summary of the method: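 Conditions: 2 nM enzyme, 50 nM TAMRA/BHQ-2 substrate, pH 7.5 Tris buffer with 2 mM MgCl2, RT. Compound preincubation 15 min; readout three fluorescence reads 60 s apart, third-minus-first.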
Compound,"activity change, negative = inhibition",Potency
O=C(C1CCCCC1)N1CC(=O)N2CCc3ccccc3C2C1 (stereo not given),-8.27%,–
C[C@](N)(Cc1ccc(O)c(O)c1)C(=O)O,19.6%,–
Cn1c(=O)c2[nH]cnc2n(C)c1=O,-8.03%,–
CCC1(C)CC(=O)NC1=O (stereo not given),0.803%,–
CC(C)(Oc1ccc(C2CC2(Cl)Cl)cc1)C(=O)O (stereo not given),-5.94%,–
CN1C(C(=O)Nc2ccccn2)=C(O)c2ccccc2S1(=O)=O,-9.72%,–
OCCN(CCO)c1nc(N2CCCCC2)c2nc(N(CCO)CCO)nc(N3CCCCC3)c2n1,-8.27%,–
COc1cc2nc(N3CCN(C(=O)C4COc5ccccc5O4)CC3)nc(N)c2cc1OC (stereo not given),-9.32%,–
Cc1ccc(C(=O)Nc2ccc(S(=O)(=O)O)c3cc(S(=O)(=O)O)cc(S(=O)(=O)O)c23)cc1NC(=O)c1cccc(NC(=O)Nc2cccc(C(=O)Nc3cc(C(=O)Nc4ccc(S(=O)(=O)O)c5cc(S(=O)(=O)O)cc(S(=O)(=O)O)c45)ccc3C)c2)c1,–,4.47 µM (active)
Clc1ccc(C(c2ccccc2Cl)C(Cl)Cl)cc1 (stereo not given),-3.13%,–
O=c1c(O)c(-c2ccc(O)c(O)c2)oc2cc(O)cc(O)c12,61.7%,–
COc1ccc2[nH]cc(CCNC(C)=O)c2c1,-5.78%,–
Cn1ccc2cc3c(cc21)CCN3C(=O)Nc1cccnc1,-6.59%,–
Cn1c(=O)c2c(ncn2C)n(C)c1=O,-8.51%,–
O=c1c(-c2ccc(O)cc2)coc2cc(O)cc(O)c12,-8.35%,–
CCc1cccc2c3c([nH]c12)C(CC)(CC(=O)O)OCC3 (stereo not given),8.03%,–
